# Screens (PubChem)
# HCV inhibitor = qHTS Assay for Inhibitors of Hepatitis C Virus (HCV). actives 3.4% (n = 340,000). Potency, µM (top dose mostly 41.8 µM), for inactives: at the top dose activity change, negative = inhibition, most hits filed as inhibitors. Huh7.5.1 HCVcc-Cre infection, luciferase reporter, 44 h; active = well fitted inhibition curve with a large enough effect; inconclusive = small, poorly fitted or top-dose-only effect, or another doubt; inactive = no such curve, though single readings can be large or run the other way; note: potency is the fitted concentration of half-maximal effect; % is set by controls: 0 for no effect and ±100 for the full control effect
#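 Antiviral activity was scored by luciferase reporter output from cells infected with HCVcc-Cre (~0.5 moi) in presence of compound, 44 h infection period, cells seeded 1,000/well 4 h prior.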
# Marburg entry inh = qHTS for inhibitors of binding or entry into cells for Marburg Virus | Marburg virus pseudotyped entry inhibition, cell reporter | Potency, µM (titrated, usually from 37.8 µM), for the others: at the top dose activity change, negative = inhibition, most hits filed as inhibitors | actives 1.8% (n = 300,000); calls by dose curve; tested in HEK293 cells; note: potency is the fitted concentration of half-maximal effect; % is set by controls: 0 for no effect and ±100 for the full control effect
# Shiga inhibitor = A qHTS for Small Molecule Inhibitors of Shiga Toxin. inhibition, % at 38.7 µM. actives 9.2% (n = 290,000). Vero cells, Shiga toxin protein synthesis inhibition reporter; in the data active = inhibition mostly above about 28%, no sharp cut-off; inactive = mostly below about 43%; note: 0% is about no effect
# FMDV inh = High Throughput Screening for Foot and Mouth Disease Virus Antivirals; Potency, µM (titrated, usually from 57.9 µM), for the others: at the highest dose activity change, negative = inhibition, most hits filed as inhibitors; AID 1159524, 2015; FMDV antiviral cell-based qHTS; actives 1.2% (n = 410,000); calls by dose curve; tested in HEK293T cells; note: read-out not given here; potency is the fitted concentration of half-maximal effect; % is set by controls: 0 for no effect and ±100 for the full control effect; nearly all actives have a fitted effect of over 45% in size
# Cycloheximide cs = Cycloheximide Counterscreen for Small Molecule Inhibitors of Shiga Toxin; actives 12% (n = 300,000); cell reporter, cycloheximide protein synthesis inhibition counterscreen; max response, %; AID 2314, 2010; in the data active = max response mostly above about 13%, no sharp cut-off; inactive = mostly below about 14%; note: read at 38.3 µM for the half of the compounds with a filed dose; 0% is about no effect
# Lassa entry inh = qHTS for Inhibitors of binding or entry into cells for Lassa Virus. Lassa virus pseudotype entry inhibition, cell reporter. Potency, µM (series often up to 37.9 µM), inactives show at the top dose activity change, negative = inhibition, most hits filed as inhibitors. actives 1.2% (n = 300,000). AID 540256, 2011; calls by dose curve; tested in HEK293 cells; note: potency is the fitted concentration of half-maximal effect; % is set by controls: 0 for no effect and ±100 for the full control effect; nearly all actives have a fitted effect of over 50% in size
# * marks the source's active call; other numbers are inactive results; u = inconclusive; x = no result shown; + = active, no number; ! = repeats disagree; [ ] = remark or other dose. In the library only some 13% were active in any assay of this set; here they are far more common.
SMILES,HCV inhibitor,Marburg entry inh,Shiga inhibitor,FMDV inh,Cycloheximide cs,Lassa entry inh
Cc1ccc(-n2nc3ccc(NC(=O)c4cc5ccccc5o4)cc3n2)cc1,x,x,x,28%,x,19%[46.1 µM]
COc1ccc(N2CCN(C(=O)c3ccc(N4C(=O)NC5CC4(C)Oc4ccccc45)cc3)CC2)cc1 (configuration not stated),u,-17%,2,-3%,10,u
COc1cc(-c2nnn(CC(=O)N3CCOCC3)n2)cc(OC)c1OC,7%,-4%,-23,-12%,2,-4%
COc1ccc(CNc2oc(Cc3cccc4ccccc34)nc2C#N)cc1,u,u,7,-5%,11,18µM*
CSc1ccc(-c2sc(Nc3cccc4ccccc34)n[n+]2-c2ccccc2)cc1,8.9µM*,x,17*,10%,22*,x
CCCN1C(=O)COc2ccc(C(=O)c3ccccc3C(=O)O)cc21,10%,1%[46.1 µM],-12,2%,-2,3%[46.1 µM]
CC1CCCN(C(=O)C2CCCN(S(=O)(=O)c3cccc4nsnc34)C2)C1 (configuration not stated),5%,-20%,-13,x,-2,-19%
O=C(CCSCc1ccccc1)Nc1ccc2c(c1)OCCO2,-13%,0%,48*,36%,59*,4%
COc1ccc(NC(=O)COC(=O)c2ccc(C)c(S(=O)(=O)N3CCCCC3)c2)cc1,-28%,x,x,3%,x,x
COc1ccc(CC2(CO)CCN(Cc3cnn(-c4ccc(F)cc4)c3)CC2)cc1,10µM*,x,-14,u,-4,x
COC(=O)c1ccc(CSc2nnc(Nc3ccc(C)cc3)s2)o1,12%,-1%,12,-9%,23,1%
CC(=O)Nc1ccc(NC(=O)CSc2ccc(-c3ccco3)nn2)cc1,17%,24%,8,-5%,-2,5%
Cc1nc2ccccc2c2oc(C(=O)N3CCc4ccccc43)cc12,x,x,-4,x,1,x
COCCc1nc2ccc(C(=O)N(C)Cc3cccc(-n4cccn4)c3)cc2o1,-21%,-18%,82*,-2%,62*,6%
COc1ccccc1C(=O)Nc1ccc(C(=O)c2ccccc2)cc1,-26%,u,62*,u,27*,-26%[46.1 µM]
CSc1cccc(NC(=S)N2CCC(c3ccccc3)C2)c1 (configuration not stated),-29%,u,50*,15%,20*,u
CCOc1cc(C(=O)Nc2cccc(-c3nc4ccccc4o3)c2)cc(OCC)c1OCC,x,-21%[46.1 µM],x,0%,x,u
CCOc1cc(C(=O)Nc2ccc(-c3nc4ncccc4o3)cc2C)cc(OCC)c1OCC,x,-3%[46.1 µM],x,-18%,x,-3%[46.1 µM]
COc1ccc(S(=O)(=O)N2CCN(C(=O)c3c(C)nn(-c4ccccc4)c3Cl)CC2)cc1,-12%,0%,-15,u,11,u
Cc1nc2cc(OCc3cc(C(=O)NC(C)c4cn(C)nc4C)no3)ccc2s1 (configuration not stated),u,-9%,1,-21%,14,5%
CCc1ccc(N2C(=O)NC(=O)/C(=C/c3cccn3CCOc3ccc(C)cc3)C2=O)cc1,-1%,15%[46.1 µM],-3,-21%,13*,2%[46.1 µM]
CC1(C)Cc2c(sc(NC(=O)C(=O)N3CCCC3)c2C(N)=O)CO1,13%,u,10,3%,-5,u
Cc1ccc2nc(=O)c(NNc3ccccc3)cnc2c1,u,-21%,21,40%,23*,-17%
Cc1cccc(/C(N)=N/OC(=O)CCC2CCCCC2)c1,8%,10%,29,63%,18,9%
CCc1ccc(-n2nc3cc(C)c(N)cc3n2)cc1,-17%,x,142*,-23%,57*,x
SMILES,HCV inhibitor,Marburg entry inh,Shiga inhibitor,FMDV inh,Cycloheximide cs,Lassa entry inh
CCN(CC)S(=O)(=O)c1cccc(-c2nnc(-c3ccc(C)cc3)o2)c1,u,-1%,-7,16%,3,1%
COc1cc(C(=O)N(C)CCOc2ccccc2)ccc1OCC(=O)Nc1cccc(C(F)(F)F)c1,2.8µM*,u,x,u,x,-29%
COc1cccc(NC(=O)c2cccc(NC(=O)c3ccco3)c2)c1,x,x,x,6%,x,x
CN(C)c1ccc(NC(=O)N2CCOCC2)cc1,0%,13%,72*,60%,39*,-6%
O=C(NNC(=S)Nc1ccc(Cl)cc1Cl)C1CC1,14%,u,21,0%,26*,5%
CCC(=O)Nc1cccc(-c2nc3ccc(C)cc3o2)c1,u,u,125*,17%,52*,-21%[46.1 µM]
CC(=O)c1ccc(NC(=O)C(C)Oc2ccc(N(C)S(=O)(=O)c3ccc(C)cc3)cc2)cc1 (configuration not stated),13µM*,x,x,-16%,x,x
CC(=NNc1nc2ccccc2o1)c1ncccn1,3.5µM*,0.4µM*,x,-4%,x,0.89µM*
CCSc1nc2sc3c(c2c(=O)n1-c1ccc(C)cc1)CCCC3,x,x,x,-22%,x,19%[46.1 µM]
COC(=O)c1c(C)oc(C)c1S(=O)(=O)NCC1CC1,19%,-2%,36,128%,-1,11%
Cc1oc(-c2ccc(Cl)cc2)nc1CSCC(=O)NC1CCN(Cc2ccccc2)CC1,4µM*,u,-4,u,-1,u
Clc1ccccc1C1=CC(c2ccco2)n2nnnc2N1 (configuration not stated),-2%,19%[46.1 µM],-3,15%,1,1%[46.1 µM]
C/C(=N\NC(=O)c1nnn(-c2nonc2N)c1CN(C)c1ccccc1)c1ccc(O)cc1,0%,x,-8,-10%,1,x
COC(=O)c1cccc(Cn2c(Cl)c(/C=N/NC(=O)c3ccco3)sc2=O)c1,-21%,x,3,12%,18*,x
CCCn1c(-c2ccc[nH]c2=O)nc2ccccc21,-5%,8%[46.1 µM],-3,-9%,-1,18%[46.1 µM]
CCc1ccc(Nc2n[n+](-c3ccccc3)c(-c3ccc(C(=O)O)cc3)s2)cc1,3%,x,17,6%,-1,x
COc1cc(/C=C/c2ccc(O)cc2)cc(OC)c1,13µM*,x,84*,28%,56*,x
CC1CC(C)(C)NC(=S)N1CCCC(=O)Nc1ccc2c(c1)OCCO2 (configuration not stated),15%,30%[46.1 µM],116*,37%,42*,19%
Cc1ccc(Cn2cccc(C(=O)Nc3nc4ccc(C)cc4s3)c2=O)cc1,x,x,x,-23%,x,-13%[46.1 µM]
O=C(COc1ccc(Cl)cc1)N1CCN(C(=O)c2ccccc2F)CC1,-16%,-1%[46.1 µM],-4,-24%,-7,x
Cc1ccc(-n2c(C)csc2=N)cc1,-15%,u,55*,59%,56*,-16%
O=C(NNC(=S)Nc1ccccc1)c1ccc2ncccc2c1,18%,3%[46.1 µM],56*,0%,37*,4%
COc1ccccc1N1CC(C(=O)Nc2nnc(SCc3ccccn3)s2)CC1=O (configuration not stated),0%,u,15,0%,6,0%
